Measurements taken from publication PMC11006913.

Legend:
Assay in all cases: PBM; 200 nM protein, PBS
Conditions in all cases: dsDNA, one strand shown
HESX1 [1] = target: HESX1 (Homo sapiens, UniProt Q9UBX0 95-180, R165K)
SHOX [2] = target: SHOX (Homo sapiens, UniProt O15266 103-189)
ALX4 = ALX4 (Homo sapiens, UniProt Q9H161 200-286, Q225E)
HESX1 [3] = target: HESX1 (Homo sapiens, UniProt Q9UBX0 95-180)
MSX2 = MSX2 (Homo sapiens, UniProt P35548 130-214, R199I)
ALX1 [4] = target: ALX1 (Homo sapiens, UniProt Q15699 118-204, L144V)
Sequence of ALX1 (Homo sapiens, UniProt Q15699 118-204, L144V) (Q15699 118-204 L144V): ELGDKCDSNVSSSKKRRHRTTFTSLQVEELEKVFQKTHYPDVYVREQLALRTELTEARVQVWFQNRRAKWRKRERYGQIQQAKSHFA

ALX3 [5] = target: ALX3 (Homo sapiens, UniProt O95076 139-225, N203Q)
Sequence of ALX3 (Homo sapiens, UniProt O95076 139-225, N203Q) (O95076 139-225 N203Q): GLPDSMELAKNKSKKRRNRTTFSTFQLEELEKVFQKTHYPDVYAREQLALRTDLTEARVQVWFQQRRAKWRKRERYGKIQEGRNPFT

SHOX [6] = target: SHOX (Homo sapiens, UniProt O15266 103-189, R173C)
Sequence of SHOX (Homo sapiens, UniProt O15266 103-189, R173C) (O15266 103-189 R173C): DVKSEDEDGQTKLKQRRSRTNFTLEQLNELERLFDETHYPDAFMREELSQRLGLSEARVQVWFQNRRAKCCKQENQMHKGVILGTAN

ALX1 [7] = target: ALX1 (Homo sapiens, UniProt Q15699 118-204, L144R)
Sequence of ALX1 (Homo sapiens, UniProt Q15699 118-204, L144R) (Q15699 118-204 L144R): as the sequence (Q15699 118-204 L144V) above, with V27R counted along it

ALX3 [8] = target: ALX3 (Homo sapiens, UniProt O95076 139-225)
Sequence of ALX3 (Homo sapiens, UniProt O95076 139-225) (O95076 139-225): as the sequence (O95076 139-225 N203Q) above, with Q65N counted along it

PROP1 [9] = target: PROP1 (Homo sapiens, UniProt O75360 56-141)
Sequence of PROP1 (Homo sapiens, UniProt O75360 56-141) (O75360 56-141): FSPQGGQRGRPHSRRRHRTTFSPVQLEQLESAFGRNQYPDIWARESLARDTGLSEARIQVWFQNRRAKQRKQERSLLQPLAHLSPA

HESX1 [10] = target: HESX1 (Homo sapiens, UniProt Q9UBX0 95-180, R109Q)
Sequence of HESX1 (Homo sapiens, UniProt Q9UBX0 95-180, R109Q) (Q9UBX0 95-180 R109Q): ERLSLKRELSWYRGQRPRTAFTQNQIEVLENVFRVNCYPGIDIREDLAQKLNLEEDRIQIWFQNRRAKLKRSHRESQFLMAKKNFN

PROP1 [11] = target: PROP1 (Homo sapiens, UniProt O75360 56-141, R99H)
Sequence of PROP1 (Homo sapiens, UniProt O75360 56-141, R99H) (O75360 56-141 R99H): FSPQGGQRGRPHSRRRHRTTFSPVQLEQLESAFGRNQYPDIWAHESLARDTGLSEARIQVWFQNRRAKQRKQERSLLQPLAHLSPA

ALX3 [12] = target: ALX3 (Homo sapiens, UniProt O95076 139-225, L168Q)
Sequence of ALX3 (Homo sapiens, UniProt O95076 139-225, L168Q) (O95076 139-225 L168Q): as the sequence (O95076 139-225 N203Q) above, with L30Q, Q65N counted along it

HESX1 [13] = target: HESX1 (Homo sapiens, UniProt Q9UBX0 95-180, P111T)
Sequence of HESX1 (Homo sapiens, UniProt Q9UBX0 95-180, P111T) (Q9UBX0 95-180 P111T): as the sequence (Q9UBX0 95-180 R109Q) above, with Q15R, P17T counted along it

ALX3 [14] = target: ALX3 (Homo sapiens, UniProt O95076 139-225, L168V)
Sequence of ALX3 (Homo sapiens, UniProt O95076 139-225, L168V) (O95076 139-225 L168V): as the sequence (O95076 139-225 N203Q) above, with L30V, Q65N counted along it

PROP1 [15] = target: PROP1 (Homo sapiens, UniProt O75360 56-141, F88S)
Sequence of PROP1 (Homo sapiens, UniProt O75360 56-141, F88S) (O75360 56-141 F88S): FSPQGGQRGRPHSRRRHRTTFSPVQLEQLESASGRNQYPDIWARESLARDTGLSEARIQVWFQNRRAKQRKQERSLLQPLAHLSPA

HESX1 [16] = target: HESX1 (Homo sapiens, UniProt Q9UBX0 95-180, F115L)
Sequence of HESX1 (Homo sapiens, UniProt Q9UBX0 95-180, F115L) (Q9UBX0 95-180 F115L): as the sequence (Q9UBX0 95-180 R109Q) above, with Q15R, F21L counted along it

ALX1 [17] = target: ALX1 (Homo sapiens, UniProt Q15699 118-204)
Sequence of ALX1 (Homo sapiens, UniProt Q15699 118-204) (Q15699 118-204): as the sequence (Q15699 118-204 L144V) above, with V27L counted along it

ALX3 [18] = target: ALX3 (Homo sapiens, UniProt O95076 139-225, N203S)
Sequence of ALX3 (Homo sapiens, UniProt O95076 139-225, N203S) (O95076 139-225 N203S): as the sequence (O95076 139-225 N203Q) above, with Q65S counted along it

Sequence of HESX1 (Homo sapiens, UniProt Q9UBX0 95-180, R165K) (Q9UBX0 95-180 R165K): as the sequence (Q9UBX0 95-180 R109Q) above, with Q15R, R71K counted along it
Sequence of HESX1 (Homo sapiens, UniProt Q9UBX0 95-180) (Q9UBX0 95-180): as the sequence (Q9UBX0 95-180 R109Q) above, with Q15R counted along it
Sequence of ALX4 (Q9H161 200-286 Q225E): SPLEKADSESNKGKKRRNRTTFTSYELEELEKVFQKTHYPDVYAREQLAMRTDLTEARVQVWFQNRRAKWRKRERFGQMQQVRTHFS
Sequence of SHOX (Homo sapiens, UniProt O15266 103-189) (O15266 103-189): as the sequence (O15266 103-189 R173C) above, with C71R counted along it
Sequence of MSX2 (P35548 130-214 R199I): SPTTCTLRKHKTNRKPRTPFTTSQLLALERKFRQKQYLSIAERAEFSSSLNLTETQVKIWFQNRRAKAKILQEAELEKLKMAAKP

With TAATTAGA the binding signal (HESX1 [1]) was 13.5 upbm affinity estimate (log intensity, higher = more binding, comparable within an allelic series), the binding signal (SHOX [2]) was 13.1 upbm affinity estimate (log intensity, higher = more binding, comparable within an allelic series) and the binding signal (ALX4) was 14.2 upbm affinity estimate (log intensity, higher = more binding, comparable within an allelic series). The binding signal (HESX1 [3]) was 13.5 upbm affinity estimate (log intensity, higher = more binding, comparable within an allelic series), the binding signal (MSX2) was 13.2 upbm affinity estimate (log intensity, higher = more binding, comparable within an allelic series) and the binding signal (ALX1 [4]) was 12.3 upbm affinity estimate (log intensity, higher = more binding, comparable within an allelic series). The binding signal (ALX3 [5]) was 8.56 upbm affinity estimate (log intensity, higher = more binding, comparable within an allelic series), the binding signal (SHOX [6]) was 10.5 upbm affinity estimate (log intensity, higher = more binding, comparable within an allelic series) and the binding signal (ALX1 [7]) was 12 upbm affinity estimate (log intensity, higher = more binding, comparable within an allelic series). For the same sequence, the binding signal (ALX3 [8]) was 12.9 upbm affinity estimate (log intensity, higher = more binding, comparable within an allelic series), the binding signal (PROP1 [9]) was 12.2 upbm affinity estimate (log intensity, higher = more binding, comparable within an allelic series) and the binding signal (HESX1 [10]) was 10 upbm affinity estimate (log intensity, higher = more binding, comparable within an allelic series). The binding signal (PROP1 [11]) was 12.2 upbm affinity estimate (log intensity, higher = more binding, comparable within an allelic series), the binding signal (ALX3 [12]) was 11.3 upbm affinity estimate (log intensity, higher = more binding, comparable within an allelic series) and the binding signal (HESX1 [13]) was 12.1 upbm affinity estimate (log intensity, higher = more binding, comparable within an allelic series). For the same sequence, the binding signal (ALX3 [14]) was 10.9 upbm affinity estimate (log intensity, higher = more binding, comparable within an allelic series), the binding signal (PROP1 [15]) was 8.08 upbm affinity estimate (log intensity, higher = more binding, comparable within an allelic series) and the binding signal (HESX1 [16]) was 8.35 upbm affinity estimate (log intensity, higher = more binding, comparable within an allelic series). The binding signal (ALX1 [17]) was 13 upbm affinity estimate (log intensity, higher = more binding, comparable within an allelic series) and the binding signal (ALX3 [18]) was 8.71 upbm affinity estimate (log intensity, higher = more binding, comparable within an allelic series).

For CTTGCGGC, the binding signal (HESX1 [1]) was 6.55 upbm affinity estimate (log intensity, higher = more binding, comparable within an allelic series), the binding signal (SHOX [2]) was 7.11 upbm affinity estimate (log intensity, higher = more binding, comparable within an allelic series) and the binding signal (HESX1 [3]) was 6.49 upbm affinity estimate (log intensity, higher = more binding, comparable within an allelic series). The binding signal (SHOX [6]) was 7.22 upbm affinity estimate (log intensity, higher = more binding, comparable within an allelic series), the binding signal (HESX1 [10]) was 6.47 upbm affinity estimate (log intensity, higher = more binding, comparable within an allelic series) and the binding signal (HESX1 [13]) was 6.52 upbm affinity estimate (log intensity, higher = more binding, comparable within an allelic series). The binding signal (HESX1 [16]) was 6.53 upbm affinity estimate (log intensity, higher = more binding, comparable within an allelic series).

For AATTAGTG, the binding signal (HESX1 [1]) was 12.1 upbm affinity estimate (log intensity, higher = more binding, comparable within an allelic series), the binding signal (SHOX [2]) was 12 upbm affinity estimate (log intensity, higher = more binding, comparable within an allelic series) and the binding signal (ALX4) was 13.2 upbm affinity estimate (log intensity, higher = more binding, comparable within an allelic series). The binding signal (HESX1 [3]) was 12.2 upbm affinity estimate (log intensity, higher = more binding, comparable within an allelic series), the binding signal (MSX2) was 12.6 upbm affinity estimate (log intensity, higher = more binding, comparable within an allelic series) and the binding signal (ALX1 [4]) was 11.8 upbm affinity estimate (log intensity, higher = more binding, comparable within an allelic series). The binding signal (ALX3 [5]) was 8.36 upbm affinity estimate (log intensity, higher = more binding, comparable within an allelic series), the binding signal (SHOX [6]) was 9.65 upbm affinity estimate (log intensity, higher = more binding, comparable within an allelic series) and the binding signal (ALX1 [7]) was 11.4 upbm affinity estimate (log intensity, higher = more binding, comparable within an allelic series). The binding signal (ALX3 [8]) was 12.4 upbm affinity estimate (log intensity, higher = more binding, comparable within an allelic series), the binding signal (PROP1 [9]) was 11.3 upbm affinity estimate (log intensity, higher = more binding, comparable within an allelic series) and the binding signal (HESX1 [10]) was 9.26 upbm affinity estimate (log intensity, higher = more binding, comparable within an allelic series). For the same sequence, the binding signal (PROP1 [11]) was 11.4 upbm affinity estimate (log intensity, higher = more binding, comparable within an allelic series), the binding signal (ALX3 [12]) was 10.7 upbm affinity estimate (log intensity, higher = more binding, comparable within an allelic series) and the binding signal (HESX1 [13]) was 10.9 upbm affinity estimate (log intensity, higher = more binding, comparable within an allelic series). For the same sequence, the binding signal (ALX3 [14]) was 10.1 upbm affinity estimate (log intensity, higher = more binding, comparable within an allelic series), the binding signal (PROP1 [15]) was 7.69 upbm affinity estimate (log intensity, higher = more binding, comparable within an allelic series) and the binding signal (HESX1 [16]) was 7.88 upbm affinity estimate (log intensity, higher = more binding, comparable within an allelic series). The binding signal (ALX1 [17]) was 12.5 upbm affinity estimate (log intensity, higher = more binding, comparable within an allelic series) and the binding signal (ALX3 [18]) was 8.46 upbm affinity estimate (log intensity, higher = more binding, comparable within an allelic series).

GGAAGACC was tested, and the binding signal (HESX1 [1]) was 6.27 upbm affinity estimate (log intensity, higher = more binding, comparable within an allelic series), the binding signal (SHOX [2]) was 7.12 upbm affinity estimate (log intensity, higher = more binding, comparable within an allelic series) and the binding signal (HESX1 [3]) was 6.19 upbm affinity estimate (log intensity, higher = more binding, comparable within an allelic series). For the same sequence, the binding signal (SHOX [6]) was 7.18 upbm affinity estimate (log intensity, higher = more binding, comparable within an allelic series), the binding signal (HESX1 [10]) was 6.45 upbm affinity estimate (log intensity, higher = more binding, comparable within an allelic series) and the binding signal (HESX1 [13]) was 6.41 upbm affinity estimate (log intensity, higher = more binding, comparable within an allelic series). The binding signal (HESX1 [16]) was 6.45 upbm affinity estimate (log intensity, higher = more binding, comparable within an allelic series).

In the case of CAAATTAA, the binding signal (HESX1 [1]) was 11.5 upbm affinity estimate (log intensity, higher = more binding, comparable within an allelic series), the binding signal (SHOX [2]) was 11.7 upbm affinity estimate (log intensity, higher = more binding, comparable within an allelic series) and the binding signal (ALX4) was 12.9 upbm affinity estimate (log intensity, higher = more binding, comparable within an allelic series). The binding signal (HESX1 [3]) was 11.5 upbm affinity estimate (log intensity, higher = more binding, comparable within an allelic series), the binding signal (ALX1 [4]) was 11.6 upbm affinity estimate (log intensity, higher = more binding, comparable within an allelic series) and the binding signal (ALX3 [5]) was 8.38 upbm affinity estimate (log intensity, higher = more binding, comparable within an allelic series). For the same sequence, the binding signal (SHOX [6]) was 9.3 upbm affinity estimate (log intensity, higher = more binding, comparable within an allelic series), the binding signal (ALX1 [7]) was 11.1 upbm affinity estimate (log intensity, higher = more binding, comparable within an allelic series) and the binding signal (ALX3 [8]) was 12.4 upbm affinity estimate (log intensity, higher = more binding, comparable within an allelic series). For the same sequence, the binding signal (PROP1 [9]) was 11 upbm affinity estimate (log intensity, higher = more binding, comparable within an allelic series), the binding signal (HESX1 [10]) was 8.49 upbm affinity estimate (log intensity, higher = more binding, comparable within an allelic series) and the binding signal (PROP1 [11]) was 10.7 upbm affinity estimate (log intensity, higher = more binding, comparable within an allelic series). For the same sequence, the binding signal (ALX3 [12]) was 10.4 upbm affinity estimate (log intensity, higher = more binding, comparable within an allelic series), the binding signal (HESX1 [13]) was 10.1 upbm affinity estimate (log intensity, higher = more binding, comparable within an allelic series) and the binding signal (ALX3 [14]) was 9.81 upbm affinity estimate (log intensity, higher = more binding, comparable within an allelic series). The binding signal (PROP1 [15]) was 7.49 upbm affinity estimate (log intensity, higher = more binding, comparable within an allelic series), the binding signal (HESX1 [16]) was 7.67 upbm affinity estimate (log intensity, higher = more binding, comparable within an allelic series) and the binding signal (ALX1 [17]) was 12.1 upbm affinity estimate (log intensity, higher = more binding, comparable within an allelic series). The binding signal (ALX3 [18]) was 8.48 upbm affinity estimate (log intensity, higher = more binding, comparable within an allelic series).
